# Most compounds without a hit are left out; they make up all but 7.5% or so of the library.
# TSHR antag – antagonists of human thyroid stimulating hormone receptor; TSHR-expressing cells, TSH-stimulated cAMP HTRF, 2 h; active compounds read low; activity change, negative = inhibition, % at 11.5 µM; 330,000 compounds, 0.2% hits; AID 504810;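 active means activity change below a set negative limit, meaning inhibition stronger than a set level, cut at about -70% in these data; inconclusive means activity change between two set negative limits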
# Target sequence (P16473 whole entry, looked up): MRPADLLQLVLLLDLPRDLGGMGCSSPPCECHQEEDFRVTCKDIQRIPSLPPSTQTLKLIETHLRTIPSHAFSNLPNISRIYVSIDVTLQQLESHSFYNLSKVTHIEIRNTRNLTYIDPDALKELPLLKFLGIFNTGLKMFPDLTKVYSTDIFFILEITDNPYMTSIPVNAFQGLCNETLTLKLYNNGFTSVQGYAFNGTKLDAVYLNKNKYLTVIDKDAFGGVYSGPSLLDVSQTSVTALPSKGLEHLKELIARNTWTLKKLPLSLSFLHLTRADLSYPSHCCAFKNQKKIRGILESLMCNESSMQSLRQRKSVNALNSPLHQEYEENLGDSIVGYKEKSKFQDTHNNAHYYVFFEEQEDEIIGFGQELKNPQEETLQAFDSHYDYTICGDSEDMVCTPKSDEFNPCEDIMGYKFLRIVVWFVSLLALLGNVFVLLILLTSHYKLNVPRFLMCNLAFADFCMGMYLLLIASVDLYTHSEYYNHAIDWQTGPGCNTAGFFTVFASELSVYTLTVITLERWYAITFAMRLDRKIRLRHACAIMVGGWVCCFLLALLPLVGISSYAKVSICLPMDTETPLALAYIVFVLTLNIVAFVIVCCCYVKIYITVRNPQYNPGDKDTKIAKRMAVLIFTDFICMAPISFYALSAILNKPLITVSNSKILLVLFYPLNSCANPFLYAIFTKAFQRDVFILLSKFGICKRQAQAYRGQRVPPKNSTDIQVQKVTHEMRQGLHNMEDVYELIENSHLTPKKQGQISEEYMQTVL
#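 Inhibition of cAMP made by TSHR-expressing cells under TSH stimulation (4nM final, EC80; 2 h, 37 deg C) is quantified with a one-step lysis HTRF kit, anti-cAMP cryptate versus cAMP-d2.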
# RORgamma inh – ROR gamma (mouse) transcription inhibition | P51450 | Drosophila S2 Gal4-RORgamma UAS-luciferase reporter, 20 h | Potency, µM (top dose mostly 53.6 µM), for the others: top-dose activity change, negative = inhibition, most hits filed as inhibitors | 310,000 compounds, 5.4% hits | AID 2551; further: potency means the concentration at half of the fitted maximal effect; nearly all actives have a fitted effect of over 60% in size
#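 Schneider cells (Drosophila), stable Gal4 DBD–ROR gamma + UAS-luc; 1 hr cmpd preincubation; Cu2+ induction 700 uM final; 20 hr ambient; luminescence.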
# Gal4-VP16 FLuc – inhibits Gal4-VP16 luciferase reporter, ROR gamma counter-screen; AID 2546; Potency, µM (series often up to 53.6 µM), for the others: at the highest dose activity, negative = inhibition, hits mostly inhibitors; 310,000 compounds, 3.5% hits; Drosophila S2 Gal4-VP16 UAS-luciferase, luminescence, 20 h;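 further: Gal4-VP16 expression switched on by copper sulfate through the metallothionein promoter; potency means the concentration at half of the fitted maximal effect; nearly all actives have a fitted effect of over 50% in size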
# B2AR arrestin – recruits beta-arrestin to the human beta2-adrenergic receptor | beta-arrestin recruitment to beta2AR, cell-based reporter | Potency, µM (highest dose often 46.1 µM), for inactives: at the top dose activation, hits mostly activators | 330,000 compounds, 0.02% hits | AID 492947;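 further: potency means the concentration at half of the fitted maximal effect; 0% = DMSO controls and full agonism = EC100 isoproterenol or metaproterenol; nearly all actives have a fitted effect of over 65% in size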
# ELG1 DNA repair – ELG1-dependent DNA repair inhibition | Potency, µM (top dose mostly 46.1 µM), for the others: at the top dose activity change, negative = inhibition, most hits filed as inhibitors | 330,000 compounds, 2.3% hits | HEK293T ELG1-luciferase reporter, luminescence, 16 h; DNA damage induced by 5-fluorouridine; further: potency means the concentration at half of the fitted maximal effect; nearly all actives have a fitted effect of over 55% in size
#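 Cells (2,000 per well) received 5-fluorouridine plus test compound or DMSO and were incubated 16 hr at 37 °C, 5% CO2. Luciferase activity was read by luminescence 30 min after ONE-Glo addition; signal suppression marked inhibition of damage-induced ELG1 function.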
# Starred values were filed as active, the others as inactive; ? = inconclusive; . = no result given; [ ] = dose if it differs, or a comment. Unless noted, the call rests on the fitted dose curve; in most records, active means well fitted curve in the direction sought with a large enough effect; inconclusive means small, poorly fitted or top-dose-only effect, or another doubt; inactive means no such curve, though single readings can be large; an effect the other way counts as inactive or inconclusive. Unless noted, on the % scale 0 is the no-effect control and ±100 the full control effect.
SMILES,TSHR antag,RORgamma inh,Gal4-VP16 FLuc,B2AR arrestin,ELG1 DNA repair
Cc1c(N/N=C(\C#N)C(=O)c2ccc(Cl)cc2)c(=O)n(-c2ccccc2)n1C,0.8,7.08µM*,3.55µM*,0.2%,11.5%
COc1ccccc1CNc1nc(-c2ccccc2CN(C)C)nc2ccccc12,.,?,-10.6%,.,.
Cc1nnc(NC(=O)c2ccc(S(=O)(=O)N(C)Cc3ccccc3)cc2)o1,-3.7,0.199µM*,0.562µM*,-0.3%,-28.7%
Cc1cccc(NC(=O)c2cc(NC(=O)C3CCCCC3C(=O)O)ccc2Cl)n1 (centres undefined),-2.2,-17.9%,0.8%,0.3%,1.7%
Cc1cccc(-n2c(C)cc(/C=N/NC(=O)c3cccc([N+](=O)[O-])c3C)c2C)c1,-6.3,7.94µM*,?,0.2%,-25.1%
Cc1cc(=O)[nH]c(N/N=C2/CCCC/C2=C\c2ccccc2)n1,-0.4,6.31µM*,17.8µM*,0.2%,8.2µM*
COCCNc1nnc(SCC(=O)Nc2cc(-c3ccccc3)nn2-c2ccccc2)s1,-7.4,-28.6%,-27.8%,0.1%,20.6µM*
O=C(Nc1nccs1)c1cccc2ccccc12,-3.8,?,-24.9%,-0.9%,14.5%
O=C(CNC(=O)c1cccc(F)c1)N/N=C/c1cccs1,-33.7,0.0%,4.9%,3.6%,12.8%
CS(=O)(=O)N1CCC[C@@]2(CCN(c3ccccn3)C2)C1,.,-7.8%,-3.2%,.,.
COc1cccc(CC(=O)Nn2c(C)nc3ccccc3c2=O)c1,-7.6,-37.5%,0.1%,-0.2%,?
CCCN(CC1CC1)C(=S)Nc1ccc(Oc2ccccc2)cc1,-21.4,12.6µM*,8.91µM*,-0.6%,-8.8%
CCC(C)c1ccc(C(C)NC(=S)NCc2ccc(F)cc2)cc1 (centres undefined),-47.3,2.82µM*,5.01µM*,-0.7%,1.8%
O=S(=O)(c1ccc(Br)cc1)N1CCC2(CC1)OCCO2,7.6,25.0%,1.4%,-1.4%,-1.0%
Cc1cc(C)c2c(n1)nn1c(N3CCN(Cc4ccccc4)CC3)cc(C)nc21,-6.2,-33.1%,3.7%,-0.1%,-6.3%
O=c1c2cc(Br)ccc2[nH]c(=S)n1Cc1cccnc1,5.8,1.12µM*,?,-0.5%,-5.1%
COc1ccc(OCC(=O)NNC(=S)NC(=O)C2CCCCC2)cc1,1.9,14.1µM*,-11.2%,0.0%,3.9%
COc1cccc(NC(=O)c2ccc(CN3CCc4ccccc4C3)cc2)c1,-5.0,36.6%,26.0%,0.2%,?
CC(=O)c1cccc(NC(=S)NC(=O)c2ccc(C)cc2)c1,-7.1,10µM*,12.6µM*,0.0%,?
O=C(Nc1ccc(Cl)cn1)C1CCCN(c2ncnc3c2nc2n3CCCCC2)C1 (centres undefined),26.9,11.7%,1.5%,-0.1%,?
O=C(CCCN1C(=O)/C(=C/c2ccc(F)cc2)SC1=S)NCCCn1ccnc1,-8.6,8.91µM*,?,-0.4%,-8.0%
CCCOc1ccc(Br)cc1CSC(=N)N,-19.9,?,12.6µM*,-0.7%,?
Cc1ccc(OCCN2CCN(C(=O)CCC(=O)Nc3nnc(CC(C)C)s3)CC2)cc1,-7.8,?,-16.9%,-0.7%,2.59µM*
COC(=O)c1c(C)oc2ccc(N(C(=O)c3ccncc3)S(=O)(=O)c3ccc4ccccc4c3)cc12,-36.1,?,3.55µM*,-0.2%,-27.0%
Cc1ccccc1Cn1nc(C)c(NC(=O)c2cc(CC(C)C)on2)c1C,-13.0,?,?,-0.1%,25.9µM*
SMILES,TSHR antag,RORgamma inh,Gal4-VP16 FLuc,B2AR arrestin,ELG1 DNA repair
COc1ccc(N2C(=O)[C@H]3CCC=C[C@H]3[C@@H]2c2ccccc2Br)cc1,5.9,17.8µM*,31.6µM*,-0.5%,13.3%
COc1ccc2cc(CN(CC3CCCO3)C(=S)Nc3ccccc3)c(=O)[nH]c2c1 (centres undefined),-5.9,-4.4%,-8.1%,-0.6%,8.2µM*
O=C(Nc1cccnc1)c1cccs1,3.3,23.8%,-4.2%,-0.1%,?
CCN(CC)S(=O)(=O)c1ccc(Oc2ccc(S(=O)(=O)N(CC)CC)cc2)cc1,?,?,7.08µM*,0.1%,?
COc1cc(-c2noc(C)c2C(=O)NCCc2ccccc2)cc(OC)c1OC,5.9,.,.,0.1%,-2.0%
CCOC(=O)c1[nH]c2ccc(OC)cc2c1NC(=O)CN1CCN(c2ccccn2)CC1,-6.2,18.4%,3.2%,-0.5%,?
CC(C)[C@H](NC(=O)c1ccccc1Cl)C(=O)Nc1nc(-c2ccccn2)cs1,-28.0,7.94µM*,?,?,?
COc1ccc(C)cc1-n1nnnc1SCc1csc(C)n1,0.6,0.5%,5.8%,-0.1%,15.6%
O=c1c(-c2c(O)cc(O)c3c2O[C@H](c2ccc(O)cc2)CC3)c(-c2ccc(O)cc2)oc2cc(O)cc(O)c12,8.6,.,.,-0.2%,-21.9%
CCOC(=O)Cc1csc(NC(=S)NC(=O)c2ccccc2)n1,7.6,?,-93.6%,-0.7%,10.0%
CN(C(=S)NC(=O)c1ccc(F)cc1)C1CCCCC1,8.8,0.891µM*,1.12µM*,3.5%,?
CN1CCN(C(=O)c2cnn3c(C(F)(F)F)cc(-c4ccc5c(c4)OCO5)nc23)CC1,5.5,-23.1%,-10.5%,0.1%,5.8µM*
NC(=S)N/N=C/c1cccc(/C=N/NC(N)=S)c1,-5.6,-23.4%,0.1%,0.2%,-12.2%
